Screening data deposited in PubChem BioAssay by several laboratories.
LGR2 inh – inhibitors of bursicon-induced Drosophila LGR2 receptor cAMP signaling; HEK293 LGR2, CRE-luciferase, bursicon-stimulated, 4 h; actives 0.35% (n = 380,000); AID 720647; inhibition, % at 9.99 µM;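 active means drop in luminescence signal, shown as inhibition above about 50% in the replicate tests, limit read from the data, passing the limit was not always enough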;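 further: agonist challenge used bursicon conditioned medium at about half maximal strength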
TWEAK-Fn14 inh – inhibitors of TWEAK-Fn14 interaction signaling | actives 2% (n = 360,000) | inhibition, % at 10 µM | TWEAK-stimulated Fn14 reporter cells, luciferase luminescence, 8 h | AID 1159606; in the data active means inhibition above about 50%
HSP90 refold inh – HSP90 refolding inhibition in rabbit reticulocyte lysate; inhibition, % at 5.6 µM; actives 0.91% (n = 290,000); luciferase refolding luminescence, 3 h;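 active means inhibition above the screen-wide mean plus 3 SD, computed separately per campaign, cut at about 16% in these data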;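 further: 0% = DMSO wells and 100% = 60 µM geldanamycin wells; inhibitors lower the luminescence because luciferase stays unfolded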
TROY signal inh – inhibitors of TROY-dependent NF-kB signaling; Q293 LMP1-TROYcd NF-kB luciferase reporter, 4 h; inhibition, % at 10 µM; actives 0.98% (n = 360,000); AID 1347056;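 active means compounds whose plate-normalised and pattern-corrected inhibition of the luciferase reporter signal at the single screening dose is 50% or more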
Active calls of the source: *; . = no result shown. This is a sample that favours compounds with a hit; in the whole collection about 2.2% have one here.

SMILES | LGR2 inh | TWEAK-Fn14 inh | HSP90 refold inh | TROY signal inh
C/C(=C\c1ccc(Cl)cc1)C(=O)c1c(C)cc(C)[nH]c1=O | 28 | 31 | 7 | 32
CCNC(=O)[C@H]1[C@H](CO)[C@H]2Cn3c(cccc3=O)[C@H]2N1CC1CCCCC1 | -4 | . | . | .
O=C(CCN1C(=O)NC2(CCCC2)C1=O)Nc1ccc(Sc2ccc(Br)cc2)cc1 | 20 | 3 | . | 31
Oc1ccc(Cl)cc1Cc1cc(Cl)ccc1O | . | 54* | 3 | 54*
O=C(Nc1ccc(Br)c2ccccc12)c1ccc2ccccc2c1O | 30 | 55* | -3 | 51*
COc1ccc(S(=O)(=O)N/N=C\c2ccc([N+](=O)[O-])o2)c(OC)c1 | 1 | -15 | 0 | -6
COCCNC(=O)C[C@@H]1CC[C@@H]2[C@@H](COc3ccc(NC(=O)C4CCCC4)cc3C(=O)N2C)O1 | -14 | . | . | .
Cc1cc(C)c2c(N)c(C(=O)NN3CC(=O)N(c4ccccc4F)CC3=O)sc2n1 | -15 | 103* | 1 | -4
Cn1c(N=Nc2ccc(N3CCOCC3)cc2)[n+](C)c2ccccc21 | -35 | 45 | -3 | 70*
O=C(Nc1ccccc1F)N1[C@@H]2CNc3ccccc3[C@@H]2[C@@H]1CO | -20 | . | . | .
O=C(C[C@@H]1C=C[C@H](NC(=O)c2cccnc2)[C@@H](CO)O1)NCc1ccncn1 | 9 | . | . | .
COc1ccccc1/C=C/C=N/n1c(C2CCCCC2)n[nH]c1=S | 5 | 34 | -2 | 69*
O=C(c1ccco1)N(CCC(c1ccccc1)c1ccco1)Cc1ccco1 (stereo not given) | . | 16 | -3 | -24
COC(=O)c1c(C)n(-c2ccc(OC)cc2)c2ccc(O)cc12 | . | 52* | -4 | 39
Nc1ccc2nc(-c3ccc(N)c(Cl)c3)[nH]c2c1 | . | 28 | 1 | -67
O=C(c1ccccn1)N1CC2(C1)[C@H](c1ccccc1)[C@@H](CO)N2C(=O)C1CC1 | 2 | . | . | .
CC(=O)O[C@H]1CC[C@@]2(C)C(CCC3C2CC[C@]2(C)OC(=O)CCC32)C1 (stereo not given in full) | . | -3 | 3 | -2
CCOc1cc(/C=N/Nc2nc(-c3cccc(S(=O)(=O)N4CCCC4)c3)cs2)ccc1O | 33 | 61* | -2 | 15
CC(C)COc1ccc(-c2nn(-c3ccccc3)cc2/C=C2/SC(=S)N(CC(=O)O)C2=O)cc1 | 6 | -15 | -5 | 88*
CCCCOc1ccc(N=Cc2ccc[nH]2)cc1 | 1 | 67* | -5 | 73*
C[C@@H]1CN([C@@H](C)CO)C(=O)c2cccc(NC(=O)C3CCOCC3)c2O[C@H]1CN(C)Cc1ccncc1 | 10 | . | . | .
O=C(c1ccccn1)N1CC(=O)N2[C@@H](CO)[C@H](c3ccc(C#Cc4ccccc4)cc3)[C@@H]2C1 | 19 | . | . | .
C[C@@H]1CCCCO[C@@H](CN(C)Cc2ccc(Cl)c(Cl)c2)[C@H](C)CN([C@H](C)CO)C(=O)c2cc(NC(=O)CCC(F)(F)F)ccc2O1 | 1 | . | . | .
COc1ccc(NC2=C(C(C)=O)C(c3ccc(OC)c(OC)c3)C(C(C)=O)C(C)(O)C2)cc1 (stereo not given) | . | 54* | 2 | 38
CCOc1ccc(N/C(SCc2cccc([N+](=O)[O-])c2)=C(/C#N)C(N)=O)cc1 | 28 | 8 | 0 | 11
SMILES | LGR2 inh | TWEAK-Fn14 inh | HSP90 refold inh | TROY signal inh
O=C(NCc1ccc2c(c1)OCO2)c1ccccc1 | -16 | -6 | 1 | -5
CCn1nc([N+](=O)[O-])c(C(C#N)c2nc3cc(C(F)(F)F)ccc3s2)c(Cl)c1=O (stereo not given) | 6 | -12 | 3 | 65*
CCOc1ccc(-c2nc(CSCC(=O)N3CCN(c4cccc(OC)c4)CC3)c(C)o2)cc1 | 8 | 59* | 24* | 53*
COc1ccc(C(CNC(=O)C(C)c2ccc3cc(OC)ccc3c2)N(C)C)cc1 (stereo not given) | 4 | 63* | 1 | 8
Cc1ccc(C2=NC(C(F)(F)F)(C(F)(F)F)c3c(n(-c4ccc(F)cc4)c(=O)[nH]c3=O)N2)cc1 | -8 | 17 | 0 | 1
COc1ccc(S(=O)(=O)N[C@H]2CC[C@H](CC(=O)NCCc3ccccc3)O[C@@H]2CO)cc1 | -7 | . | . | .
COc1ccc(S(=O)(=O)Nc2ccc3c(c2)CC(=O)N([C@@H](C)CO)C[C@@H](C)[C@@H](CN(C)S(=O)(=O)c2cccs2)O3)cc1 | 1 | . | . | .
O=C(NC(=S)N1CCCCC1c1cccnc1)c1ccc(Br)cc1 (stereo not given) | 13 | 12 | -5 | -47
Cc1occc1-c1nc(-c2ccccn2)no1 | . | 62* | 12 | 3
COc1cc(OC)c2c(-c3cccc(-c4ccc(CO)cc4)c3)cc(=O)oc2c1 | . | 75* | . | 41
NS(=O)(=O)c1ccc(-c2ccc(/C=N/NC(=O)c3ccccc3O)o2)cc1 | -11 | 0 | 1 | -11
C[C@@H]1CN([C@@H](C)CO)C(=O)c2cc(NC(=O)Nc3ccc(C(F)(F)F)cc3)ccc2O[C@@H]1CN(C)S(=O)(=O)c1ccc(F)cc1 | 3 | . | . | .
COc1cccc(/C=C(\C#N)c2nc3ccccc3[nH]2)c1OCC(=O)O | -50 | 99* | 4 | -8
CN1C(=O)c2cc(NC(=O)C3CCCCC3)ccc2OC[C@H]2O[C@H](CC(=O)NCCc3ccncc3)CC[C@H]21 | -6 | . | . | .
CC(OC(=O)/C=C/c1ccc2ccccc2n1)C(=O)Nc1ccc(S(N)(=O)=O)cc1 (stereo not given) | 10 | 58* | . | 17
CCCCCCOC(=O)Cc1c(C)nc(N)[nH]c1=O | -5 | 56* | -5 | -8
CCc1ccc(C2=NNC(=Nc3cccc(S(=O)(=O)N(C)C)c3)SC2)cc1 | . | 72* | -1 | 28
O=C(Nc1ccc(F)cc1)Nc1nnc(COc2ccccc2F)s1 | 28 | 21 | -3 | 57*
Nc1c(S(=O)(=O)c2ccccc2)c2nc3ccccc3nc2n1/N=C/c1cccc(O)c1 | . | 73* | 5 | 16
O=C(OCc1ccc(COC(=O)c2ccc(O)cc2)cc1)c1ccc(O)cc1 | . | 25 | -1 | 61*
O=Cc1cn(CCC(=O)O)nc1-c1cccc(Br)c1 | . | 6 | 0 | 6
CC(C)CCn1cnc2c(sc3nc4c(cc32)CSC(C)(C)C4)c1=O | 13 | 68* | 8 | 67*
C[C@@H]1CCCCO[C@@H](CN(C)C(=O)Nc2ccccc2)[C@@H](C)CN([C@@H](C)CO)C(=O)c2cc(NC(=O)Nc3cccc4ccccc34)ccc2O1 | 7 | . | . | .
C[C@H](CO)N1C[C@H](C)[C@@H](CN(C)C(=O)Nc2ccc(C(F)(F)F)cc2)Oc2ccc(NC(=O)CCCCCC(=O)Nc3ccccc3N)cc2CC1=O | -5 | . | . | .
c1cc2cc(-c3c(-c4ccc5c(c4)OCO5)noc3-c3ccsc3)ccc2[nH]1 | -114 | -22 | 5 | -52
SMILES | LGR2 inh | TWEAK-Fn14 inh | HSP90 refold inh | TROY signal inh
Cc1ccc(-n2cc(CNCC3CC(=O)N(C4CC4)C3)c(-c3cccc(C)c3)n2)cc1 (stereo not given) | 0 | -5 | 1 | 52*
Cc1nn2cc(-c3ccc(-c4ccccc4)cc3)nc2s1 | . | 36 | 1 | .
CCn1c(C)nc2cc(C(=O)OC(C(F)(F)C(F)F)C(F)(F)C(F)F)ccc21 | . | 1 | 0 | 57*
CC1(C)SC(=S)N(NC(=O)Nc2cccc3ccccc23)C1N(O)C(=O)Nc1ccccc1 (stereo not given) | 1 | 22 | 3 | 55*
COc1cc(/C=C/C(=O)Nc2ccc(OC)c(S(=O)(=O)N3CCOCC3)c2)ccc1OC(F)F | 0 | 50 | . | 57*
O=C(Nc1cccc(-c2cnc3ccccc3n2)c1)c1ccco1 | . | 48 | 0 | .
N#C[C@H]1[C@H](c2ccccc2C2=CCCCC2)[C@@H](CO)N1S(=O)(=O)c1ccccc1 | 68* | . | . | .
COc1ccc(-c2cc(=O)oc3c(C)c(O)c(CN(C)C)cc23)cc1 | . | 23 | 0 | 60*
